The subject of assay [1] is DLD1. Nature of the assay: cell viability (CellTiter-Glo) relative to plate median (fraction of plate median); higher = more viable cells. Particulars: 5 µM; treatment time 24 h; reporter: 7TFP. The method in brief: (§1)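 Library compounds, at a final 5 µM, stayed on reporter cells for 24 h. The cells were colorectal cancer lines stably transduced with lentiviral TCF/Wnt firefly luciferase reporters, seeded in 384-well plates 24 h before dosing. Firefly luciferase or CellTiterGlo luminescence from parallel plates was normalised to the plate median in webcellHTS2 (additive, no log transformation), and two independent replicates were averaged.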

Assay [2] concerns HCT116. Described as above. As to conditions: 5 µM; treatment time 24 h; reporter: TCF4/Wnt. The gist of the method:
as §1

Assay [3] deals with SW480. Described as above. As to conditions: 5 µM; treatment time 24 h; reporter: 7TFP. The method in brief:
as §1

The test system of assay [4] is DLD1. In words: TCF/Wnt firefly luciferase reporter signal relative to plate median (fraction of plate median); higher = higher Wnt reporter signal. As to conditions: 5 µM; treatment time 24 h; reporter: 7TFP. The gist of the method: as §1
In general terms: Reporter assays use an easily measured gene product as a stand-in for the process of interest.

In assay [5] the test system is SW480. The description is as above. As to conditions: 5 µM; treatment time 24 h; reporter: 7TFP. The method in brief: as §1

± gives the standard deviation of the averaged measurements.

Consider `CC(=O)NCCc1ccc(O)cc1` [N-Acetyl-tyramine], for which the cell viability in assay [1] is 0.951 ± 0.017; in assay [2] it was 0.985 ± 0.092; in assay [3], 0.991 ± 0.0071. Moreover, the “TCF/Wnt firefly luciferase reporter signal” value in assay [4] is 1.13 ± 0.042; in assay [5], 1.05 ± 0.035.
For `Cc1ccc(N(CC2=NCCN2)c2cccc(O)c2)cc1`, the cell viability in assay [1] is 1.01 ± 0.042; in assay [2] it was 0.992 ± 0.2; in assay [3] it was 1.02 ± 0.014. Also, the “TCF/Wnt firefly luciferase reporter signal” value in assay [4] was 0.92 ± 0.039; in assay [5], 0.94 ± 0.044.
As for `C[C@@H]1O[C@@H](O[C@H]2[C@H](Oc3cc(O)c4c(c3)O[C@H](c3ccc(O)cc3)CC4=O)O[C@H](CO)[C@@H](O)[C@@H]2O)[C@H](O)[C@H](O)[C@H]1O`, the cell viability is 1.07 ± 0.042 in assay [1], 0.916 ± 0.11 in assay [2] and 0.975 ± 0.02 in assay [3]. In addition, the figures for the “TCF/Wnt firefly luciferase reporter signal” value in assay [4] and in assay [5] were 0.992 ± 0.24 and 1.01 ± 0.16, respectively.
As for `CC(=O)OCC(=O)[C@@]1(O)CC[C@H]2[C@@H]3C[C@H](C)C4=CC(=O)C=C[C@]4(C)[C@H]3[C@@H](O)C[C@@]21C` [6alpha-METHYLPREDNISOLONE ACETATE], the cell viability in assay [1] was found to be 1.03 ± 0.05; in assay [2], 0.957 ± 0.22; in assay [3], 0.994 ± 0.037. The “TCF/Wnt firefly luciferase reporter signal” value is 0.904 ± 0.15 in assay [4] and 0.937 ± 0.073 in assay [5].
Consider `CCOC(N)=O`, for which the cell viability was 1.01 ± 0.021 in assay [1], 1.04 ± 0.16 in assay [2] and 0.949 ± 0.018 in assay [3]. Moreover, the “TCF/Wnt firefly luciferase reporter signal” value in assay [4] came to 1.035 ± 0.0071; in assay [5] it was 0.982 ± 0.054.
Turning to `COc1ccc(C(=O)O)c(O)c1OC`, the cell viability in assay [1] turned out to be 0.991 ± 0.055; in assay [2] it was 0.977 ± 0.12; in assay [3], 0.9195 ± 0.00071. Moreover, the “TCF/Wnt firefly luciferase reporter signal” value in assay [4] was found to be 0.803 ± 0.069; in assay [5], 0.905 ± 0.19.
Regarding `CC/C(=C(/CC)c1ccc(O)cc1)c1ccc(O)cc1`, the cell viability turned out to be 0.959 ± 0.072 in assay [1], 0.845 ± 0.021 in assay [2] and 0.982 ± 0.11 in assay [3]. Besides, the “TCF/Wnt firefly luciferase reporter signal” value turned out to be 1.06 ± 0.18 in assay [4] and 1.13 ± 0.028 in assay [5].
The corresponding values for `NS(=O)(=O)c1cc2c(cc1Cl)NCNS2(=O)=O` are 0.988 ± 0.1, 1.02, 1.04 ± 0.042, 1.15 ± 0.071 and 1.1 ± 0.028.
The corresponding values for `C=CC(C1=CC(=O)C=CC1=O)c1ccccc1` (stereo not given) are 0.965 ± 0.064, 0.884 ± 0.098, 0.943 ± 0.038, 0.885 ± 0.022 and 0.984 ± 0.037.
Regarding `COc1cc(OC)c(-c2c(OC)cc(OC)cc2OC)c(OC)c1`, the values for the cell viability in assay [1], in assay [2] and in assay [3] were 1.015 ± 0.0071, 0.953 ± 0.14 and 1.02 ± 0.014, respectively. Moreover, the results for the “TCF/Wnt firefly luciferase reporter signal” value in assay [4] and in assay [5] were 0.926 ± 0.018 and 1.01, respectively.
The corresponding values for `COc1ccc2ccc(=O)oc2c1` are 1.02 ± 0.021, 0.992 ± 0.025, 0.97 ± 0.0071, 0.973 ± 0.053 and 0.915 ± 0.12.
The corresponding values for `CCCc1nc2c(C)cc(-c3nc4ccccc4n3C)cc2n1Cc1ccc(-c2ccccc2C(=O)O)cc1` are 0.975 ± 0.12, 0.992 ± 0.054, 1.01 ± 0.021, 0.98 ± 0.028 and 1 ± 0.021.
On to `CCCC(CCC)C(=O)O`, for which the values for the cell viability in assay [1], in assay [2] and in assay [3] were 1.03 ± 0.045, 1.09 ± 0.035 and 0.973 ± 0.052, respectively. The “TCF/Wnt firefly luciferase reporter signal” value was 1.115 ± 0.0071 in assay [4] and 1.06 ± 0.078 in assay [5].
For `CCCCCCOc1ccccc1C(N)=O`, the cell viability is 0.9695 ± 0.0078 in assay [1], 0.954 in assay [2] and 0.962 ± 0.041 in assay [3]. In addition, the “TCF/Wnt firefly luciferase reporter signal” value worked out at 1.09 ± 0.21 in assay [4] and 1.11 ± 0.13 in assay [5].
Turning to `NCCCCCC(=O)O`, the cell viability in assay [1] is 0.888 ± 0.054; in assay [2], 1.02 ± 0.014; in assay [3] it was 0.972 ± 0.083. The entries for the “TCF/Wnt firefly luciferase reporter signal” value in assay [4] and in assay [5] were 1 ± 0.11 and 1.01 ± 0.081, respectively.
For the compound `COC1=CC(=O)C(C(=O)c2ccccc2)=CC1=O`, the cell viability in assay [1] came out at 0.965 ± 0.015; in assay [2], 0.991 ± 0.028; in assay [3] it was 0.975 ± 0.028. The entries for the “TCF/Wnt firefly luciferase reporter signal” value in assay [4] and in assay [5] were 1.03 ± 0.09 and 1.04 ± 0.063, respectively.
As to `C[n+]1cccc(C(=O)[O-])c1`, the cell viability was found to be 1.03 ± 0.021 in assay [1], 0.938 ± 0.0085 in assay [2] and 1.01 ± 0.018 in assay [3]. Moreover, the “TCF/Wnt firefly luciferase reporter signal” value in assay [4] came out at 1.15 ± 0.071; in assay [5], 1.11 ± 0.092.
Consider `CO[C@H]1C[C@H](O[C@H]2[C@H](C)[C@@H](O[C@@H]3O[C@H](C)C[C@H](N(C)C)[C@H]3O)[C@@H](C)C[C@@]3(CO3)C(=O)[C@H](C)[C@@H](O)[C@@H](C)[C@@H](C)OC(=O)[C@@H]2C)O[C@@H](C)[C@@H]1O`, for which the values for the cell viability in assay [1], in assay [2] and in assay [3] were 0.97 ± 0.0028, 0.91 ± 0.087 and 0.915 ± 0.05, respectively. The “TCF/Wnt firefly luciferase reporter signal” value stood at 0.869 ± 0.05 in assay [4] and 1.05 ± 0.1 in assay [5].
Regarding `Cc1cc(O)cc(C)c1Cl`, the cell viability in assay [1] was 0.903 ± 0.012; in assay [2], 0.8955 ± 0.0021; in assay [3], 0.918 ± 0.13. Moreover, the “TCF/Wnt firefly luciferase reporter signal” value is 0.881 ± 0.059 in assay [4] and 1.01 in assay [5].
As for `O=C(CCCCC(=O)Nc1c(I)cc(I)c(C(=O)O)c1I)Nc1c(I)cc(I)c(C(=O)O)c1I`, the cell viability was found to be 1.05 in assay [1], 1.08 ± 0.16 in assay [2] and 1.01 ± 0.03 in assay [3]. Also, the “TCF/Wnt firefly luciferase reporter signal” value came out at 1.05 ± 0.028 in assay [4] and 1.06 ± 0.021 in assay [5].
For `CN(C)CCCN1c2ccccc2Sc2ccc(C(F)(F)F)cc21`, the cell viability came to 1.07 ± 0.17 in assay [1], 0.993 ± 0.081 in assay [2] and 1.04 ± 0.028 in assay [3]. Further, the “TCF/Wnt firefly luciferase reporter signal” value in assay [4] came out at 0.957 ± 0.034; in assay [5], 0.959 ± 0.17.
`CCCCCCCCCCCCCCCCOP(=O)([O-])OCC[N+](C)(C)C`: the values for the cell viability in assay [1], in assay [2] and in assay [3] were 1.04 ± 0.035, 0.984 ± 0.0099 and 0.969 ± 0.035, respectively. The “TCF/Wnt firefly luciferase reporter signal” value in assay [4] turned out to be 1.07 ± 0.16; in assay [5] it was 1.04 ± 0.05.
The corresponding values for `CC(=O)/C=C\[C@@H]1[C@@]2(C)CCCC(C)(C)C2CC[C@@]1(C)O` (stereo not given in full) are 1 ± 0.025, 1.14 ± 0.05, 1.055 ± 0.0071, 1.165 ± 0.0071 and 0.93 ± 0.11.
For `COc1ccc2c(c1)O[C@@H]1COc3cc(OC)c(OC)cc3[C@@H]1C2=O`, the values for the cell viability in assay [1], in assay [2] and in assay [3] were 1.02 ± 0.067, 0.841 ± 0.074 and 0.908 ± 0.037, respectively. Besides, the “TCF/Wnt firefly luciferase reporter signal” value in assay [4] was determined as 0.979 ± 0.087; in assay [5], 0.777 ± 0.046.
Consider `C[C@H]1[C@H]2CC[C@H]3[C@@H]4CC=C5C[C@@H](N(C)C)CC[C@]5(C)[C@H]4CC[C@]23CN1C`, for which the cell viability in assay [1] is 0.896 ± 0.0042; in assay [2], 0.783 ± 0.14; in assay [3], 0.984 ± 0.021. Moreover, the “TCF/Wnt firefly luciferase reporter signal” value in assay [4] stood at 0.9855 ± 0.00071; in assay [5], 1.05.
As for `NS(=O)(=O)c1ccc(S(=O)(=O)Nc2cccc3c(Cl)c[nH]c23)cc1` [indisulam], the figures for the cell viability in assay [1], in assay [2] and in assay [3] were 1.04 ± 0.028, 0.747 ± 0.07 and 0.926 ± 0.0028, respectively. Also, the “TCF/Wnt firefly luciferase reporter signal” value in assay [4] stood at 1.17 ± 0.014; in assay [5], 1.1 ± 0.15.
As for `COc1c(-c2ccccc2)oc2c(ccc3occc32)c1=O`, the cell viability in assay [1] worked out at 1.03 ± 0.035; in assay [2] it was 1.09 ± 0.078; in assay [3], 1.03 ± 0.021. The “TCF/Wnt firefly luciferase reporter signal” value in assay [4] came out at 1.09 ± 0.078; in assay [5], 1.05 ± 0.014.
Regarding `COc1cc(OC)c2c(OC)c(-c3ccc4c(c3)OCO4)c(=O)oc2c1`, the cell viability in assay [1] was determined as 1.04; in assay [2], 1.08 ± 0.05; in assay [3], 1.01 ± 0.061. In addition, the “TCF/Wnt firefly luciferase reporter signal” value in assay [4] worked out at 0.804 ± 0.36; in assay [5], 0.867 ± 0.34.
Regarding `Nc1nc(=O)c2c([nH]1)NCC(CNc1ccc(C(=O)N[C@@H](CCC(=O)O)C(=O)O)cc1)N2C=O` (stereo not given in full), the cell viability in assay [1] turned out to be 1 ± 0.085; in assay [2], 1.03; in assay [3], 1.01 ± 0.019. The “TCF/Wnt firefly luciferase reporter signal” value in assay [4] came to 1.02 ± 0.12; in assay [5], 1.01 ± 0.028.
Regarding `O=C(O[C@@H]1Cc2c(O)cc(O)cc2O[C@@H]1c1ccc(O)c(O)c1)c1cc(O)c(O)c(O)c1`, the results for the cell viability in assay [1], in assay [2] and in assay [3] were 0.946 ± 0.061, 0.805 ± 0.24 and 1.04 ± 0.1, respectively. Also, the “TCF/Wnt firefly luciferase reporter signal” value in assay [4] turned out to be 1.03 ± 0.11; in assay [5], 1.08 ± 0.021.

(Values after the supplement of paper PMC6522484.)
